The record followed here is PubChem BioAssay (Tox21).

Records with an inconclusive call do not appear. Unmarked numbers belong to inactive results. Activity calls are given as the source filed them. Calls follow the shape of the full dose curve.
% is scaled to controls: 0 for no effect and ±100 for the full control effect.

The nature of this assay: qHTS assay for small molecule agonists of the p53 signaling pathway - cell viability (AID 651633).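 Also: p53RE-bla HCT reporter cells with a stable beta-lactamase p53 reporter; nearly all actives have a fitted effect of over 30% in size.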 The note with it: p53RE-bla HCT-116 viability, ATP luminescence, 16 h; series mostly up to 83.3 µM; activity change, negative = cytotoxicity: at the top concentration. From the text:
National Center for Advancing Translational Sciences [NCATS]
NIH Chemical Genomics Center [NCGC]
U.S. Environmental Protection Agency [EPA]
National Institutes of Environmental Health Sciences [NIEHS]
National Toxicology Program [NTP]
U.S. Food and Drug Administration [FDA]
p53, a tumor suppressor protein, is activated following cellular insult, including DNA damage and other cellular stresses. The activation of p53 regulates cell fate by inducing DNA repair, cell cycle arrest, apoptosis, or cellular senescence. The activation of p53, therefore, is a good indicator of DNA damage and other cellular stresses. […] The activation of the reporter gene under culture conditions can be detected by fluorescence intensity. This cell line was used to screen the Tox21 compound library in a 1536-well plate format and to identify agonists that activate the p53 signaling pathway.
Tox21 Assay Protocol Summary:
The p53RE-bla cells were dispensed at 4,000 cells/5 ul/well in 1536-well black wall/clear bottom plates using a Multidrop dispenser. After the assay plates were incubated at a 37 C/5% CO2 incubator for 5 hours, 23 nL of compounds dissolved in DMSO, positive controls or DMSO only was transferred to the assay plate by a pin tool. The plates were incubated at 37 C for 16 hours. After 1 uL of LiveBLAzerTM B/G FRET substrate was added using a Flying Reagent Dispenser, the plates were incubated at room temperature for 2 hours, and fluorescence intensity was measured by an Envision plate reader.
For cell viability readout that measures cytotoxicity, 4 ul/well of CellTiter-Glo reagent was added into the assay plates using a Flying Reagent Dispenser. After 30 min incubation at room temperature, the luminescence intensity in the plates was measured using a ViewLux plate reader.
As to `O=c1c(O)c(O)c1=O`, the “activity change, negative = cytotoxicity” value was 19%.

With `CC(C)(Sc1cc(C(C)(C)C)c(O)c(C(C)(C)C)c1)Sc1cc(C(C)(C)C)c(O)c(C(C)(C)C)c1`, the “activity change, negative = cytotoxicity” value is 22.4% [at 39.1 µM].

For the compound `CC(C)C(C)C`, the “activity change, negative = cytotoxicity” value is 18.5%.

Turning to `Cc1cc(N)no1`, the “activity change, negative = cytotoxicity” value is 13.3% [at 95.3 µM].

On to `CC1(C)S[C@@H]2[C@H](NC(=O)Cc3ccccc3)C(=O)N2[C@H]1C(=O)O` (tested in a mixture with another compound), for which the “activity change, negative = cytotoxicity” value was 21.7%.

As for `NC[C@H]1O[C@H](O[C@H]2[C@H](O)[C@@H](O[C@H]3O[C@H](CO)[C@@H](O)[C@H](N)[C@H]3O)[C@H](N)C[C@@H]2N)[C@H](N)[C@@H](O)[C@@H]1O`, the outcome was inactive.

Regarding `COc1cc2nc(N3CCN(C(=O)C4CCCO4)CC3)nc(N)c2cc1OC` (stereo not given), the “activity change, negative = cytotoxicity” value is 11.5%.

Turning to `CC(C)(C)C(=O)NCCCC(=O)O`, the “activity change, negative = cytotoxicity” value was 12.4%.

Turning to `CCCCc1ccc(Cl)cc1`, the “activity change, negative = cytotoxicity” value is -7.48%.

Regarding `CCCC(=O)OC`, the “activity change, negative = cytotoxicity” value is 25.1%.

For `C=CCOC(=O)CCCCCCCC`, the “activity change, negative = cytotoxicity” value is 9.57% [at 95.3 µM].

With `O=C(O)P(=O)(O)O`, the “activity change, negative = cytotoxicity” value is 17.8%.

As for `CC(C)OCCO`, the “activity change, negative = cytotoxicity” value is -11.8%.

Turning to `CCC(C)SSC(C)CC` (stereo not given), the “activity change, negative = cytotoxicity” value is 15.4%.

Turning to `Cc1cc(O)c(Cl)cc1C`, the “activity change, negative = cytotoxicity” value is -12.2%.

Take `CC(=O)OC1CCC(C(C)(C)C)CC1` (stereo not given): the “activity change, negative = cytotoxicity” value is 3.02%.

Turning to `CC(C)(C)OC(=O)c1ccccc1C(=O)O`, the “activity change, negative = cytotoxicity” value was -15.6%.

On to `COc1cc(NS(=O)(=O)c2ccc(N)cc2)ncn1`, for which the “activity change, negative = cytotoxicity” value is 9.36% [at 39.1 µM].

As for `CCCC(=O)C(CC)Sc1ccoc1C` (stereo not given), the “activity change, negative = cytotoxicity” value was 6.65%.

On to `N=C(N)N`, for which the “activity change, negative = cytotoxicity” value was 8.59%.

In the case of `C=C(C)C(=O)OCCOC1CC2CC1C1C=CCC21` (stereo not given), the “activity change, negative = cytotoxicity” value was 15.1% [at 95.3 µM].

Consider `NNC(=O)OCc1ccccc1`, for which the “activity change, negative = cytotoxicity” value is -6.73%.

As to `CCOC(=O)CC`, the “activity change, negative = cytotoxicity” value is 15.4%.

On to `C=CCCCCCCCCOC(C)=O`, for which the “activity change, negative = cytotoxicity” value is -15.9%.

For the compound `CC(=O)OC/C=C(/C)CCC=C(C)C`, the “activity change, negative = cytotoxicity” value is 12.9%.

In the case of `COC(=O)c1ccc(C(=O)O)cc1`, the “activity change, negative = cytotoxicity” value is 3.09%.

For `C[C@H]1COc2c(C3(N)CC3)c(F)cc3c(=O)c(C(=O)O)cn1c23`, the “activity change, negative = cytotoxicity” value is -8.69%.

For `C=CCCCCCCCCCCCCCC`, the “activity change, negative = cytotoxicity” value was 23.3% [at 39.1 µM].

Turning to `CCC(C)c1nccnc1OC` (stereo not given), the “activity change, negative = cytotoxicity” value was 19.9%.

In the case of `COC(=O)/C=C(\C)CCC=C(C)C`, the “activity change, negative = cytotoxicity” value was -15.7%.

As for `CC(C)=CCC/C(C)=C\C#N`, the “activity change, negative = cytotoxicity” value was -4.44%.

As for `CCOC(=O)CC(C(C)=O)C(C)=O`, the “activity change, negative = cytotoxicity” value is 13.8%.

For `CN1C(CCl)Nc2cc(Cl)c(S(N)(=O)=O)cc2S1(=O)=O` (stereo not given), the “activity change, negative = cytotoxicity” value is 24%.

On to `CCOc1ccccc1OCCN[C@H](C)Cc1ccc(OC)c(S(N)(=O)=O)c1`, for which the “activity change, negative = cytotoxicity” value was 18.4%.

Take `CC(CN1CC(=O)NC(=O)C1)N1CC(=O)NC(=O)C1` (stereo not given): the “activity change, negative = cytotoxicity” value is -1.79%.

`COC(=O)N/N=C/c1c[n+]([O-])c2ccccc2[n+]1[O-]`: the “activity change, negative = cytotoxicity” value is 23.7%.

As for `NNC(=O)CCCCC(=O)NN`, the “activity change, negative = cytotoxicity” value was -10.6%.

As for `COc1cnc(NS(=O)(=O)c2ccc(N)cc2)nc1`, the “activity change, negative = cytotoxicity” value is 17.6% [at 39.1 µM].

Consider `CC(CC(=O)Cl)CC(C)(C)C` (stereo not given), for which the “activity change, negative = cytotoxicity” value was 13.8% [at 95.3 µM].

For `NC(=O)CC[C@@H](N)C(=O)O`, the “activity change, negative = cytotoxicity” value was 7.36%.
